Only some compounds are listed: those with a hit (about 31% of all), similar ones and a draw of the others.
CYP2C19 inh – blockers of cytochrome P450 2C19 activity – biochemical, luminescence, ADME assay, primary screen. CYP2C19 Supersomes, luciferin-H EGE luminescence, 30 min. P33261. inhibition, % at 5 µM. actives 21% (n = 96,000). AID 778, 2007;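 active means CYP2C19 inhibition above a set limit at 5 µM in the primary screen, cut at about 50% in these data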;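 further: plate controls were negative control wells for no effect and 2.5 mM tranylcypromine positive control for full effect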
Target sequence (P33261 whole entry, looked up): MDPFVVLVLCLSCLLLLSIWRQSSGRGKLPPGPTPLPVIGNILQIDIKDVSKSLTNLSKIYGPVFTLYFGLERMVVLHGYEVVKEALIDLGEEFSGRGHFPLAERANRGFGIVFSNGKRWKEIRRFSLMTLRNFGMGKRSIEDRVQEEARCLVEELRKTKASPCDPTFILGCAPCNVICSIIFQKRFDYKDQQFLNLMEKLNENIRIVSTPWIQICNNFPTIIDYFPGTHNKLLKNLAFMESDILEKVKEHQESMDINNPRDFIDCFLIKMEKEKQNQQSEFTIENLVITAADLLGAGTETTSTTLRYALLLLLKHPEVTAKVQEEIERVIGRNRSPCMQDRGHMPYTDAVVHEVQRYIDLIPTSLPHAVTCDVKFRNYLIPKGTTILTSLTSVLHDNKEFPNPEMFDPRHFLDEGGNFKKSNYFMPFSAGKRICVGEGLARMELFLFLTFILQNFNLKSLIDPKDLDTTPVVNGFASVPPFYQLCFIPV
CYP2C9 act – human CYP2C9 activators, primary screen, biochemical, luminescence | AID 1024, 2008 | recombinant CYP2C9, luciferin-H conversion; active compounds read high; factor 1 = untreated enzyme, 0 = blocked | activation factor at 5 µM | actives 1.4% (n = 96,000) | Cytochrome P450 2C9 (Homo sapiens), P11712;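 active means activation factor of 2 or more for CYP2C9 at a 5 µM dose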;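 further: 0 = sulfaphenazole-blocked wells and 1 = vehicle-only wells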
CYP2C9 inhib – blockers of cytochrome P450 2C9 activity – biochemical, luminescence, ADME assay, primary screen. CYP2C9 Supersomes, luciferin-H conversion. inhibition, % at 5 µM. actives 20% (n = 96,000);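 active means blocking of liver enzyme CYP2C9 beyond about 50% at 5 µM, limit read from the data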
CYP2C19 activ – human CYP2C19 activators, primary screen, biochemical, luminescence; Cytochrome P450 2C19 (Homo sapiens), P33261; recombinant CYP2C19, luciferin-H EGE luminescence; active compounds read high; 0 = fully inhibited enzyme, 1 = untreated enzyme; activation factor at 5 µM; 96,000 tested, under 10 active; AID 1025, 2008;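 active means activation factor of at least 2 at 5 µM in the primary screen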;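 further: 0 = wells with 2.5 mM tranylcypromine and 1 = vehicle-only wells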
* hit, by the source's call.

SMILES | CYP2C19 inh | CYP2C9 act | CYP2C9 inhib | CYP2C19 activ
CN(C)CCN1C(=O)C(O)=C(C(=O)c2cc3ccccc3o2)C1c1ccc(N(C)C)cc1 (stereo unspecified) | 2 | 1.1 | -6 | 1
NC(=O)CC1SC(N)=NC1=O (stereo unspecified) | 2 | 1 | 4 | 1
O=C1CC(c2ccc(F)cc2)CC(O)=C1C=NCCN1CCN(C(=O)Nc2ccccc2)CC1 (stereo unspecified) | 77* | 0.5 | 54* | 0.2
Cc1nnc(C)n1N1C(=O)c2cccc3cccc(c23)C1=O | 62* | 0.2 | 81* | 0.4
Cc1c(Cl)cccc1NC(=O)c1ccc(-n2ccnc2)nc1 | 99* | 0 | 98* | 0
Cc1ccccc1-c1cc(C(=O)n2cccn2)c2cc(Cl)ccc2n1 | 62* | 0.8 | 15 | 0.4
O=C(Nc1nc(-c2ccccc2)cs1)C1CCCN(S(=O)(=O)c2cccc([N+](=O)[O-])c2)C1 (stereo unspecified) | 48 | 0.4 | 62* | 0.5
COc1ccc(N2CCN(C(=O)c3ccc(C)c(Cl)c3)CC2)cc1 | 27 | 1 | 2 | 0.7
O=C(CCC1COc2ccccc2O1)Nc1ccc(Cl)cn1 (stereo unspecified) | 75* | 0.9 | 7 | 0.3
O=C(CN1CCN(CC(=O)Nc2ccccn2)CC1)Nc1ccccn1 | 0 | 1.2 | -20 | 1
CCOC(=O)CNC(=O)C1c2ccccc2C(=O)N(c2ccc(OC)cc2)C1c1ccc(OC)cc1 (stereo unspecified) | 20 | 0.8 | 20 | 0.8
CCOc1ccccc1N1CCN(C(=O)c2cc3c(s2)CCC3)CC1 | 10 | 0.6 | 45 | 0.9
Cc1cc(C)nc(-n2nc(C)cc2NC(=O)c2ccc3c(c2)OCO3)n1 | -16 | 1.4 | -41 | 1.2
CSc1nc(Cl)cc(N(CCO)CCO)n1 | -4 | 1.3 | -32 | 1
CNC(=O)c1cc(C)c(-c2ccccc2)s1 | 41 | 1 | 3 | 0.6
O=C(CSc1nnnn1C1CCCCC1)N1c2ccccc2Sc2ccccc21 | 3 | 0.6 | 43 | 1
CC(Sc1nnc2ccccn12)C(=O)N1CCc2ccccc2C1 (stereo unspecified) | 37 | 1 | 2 | 0.6
COC(=O)c1nn(-c2ccc(Cl)cc2)c(=O)cc1Sc1ccccn1 | 11 | 1 | 4 | 0.9
COC(=O)CSc1n[nH]c(-c2ccncc2)n1 | 61* | 0.4 | 65* | 0.4
Cc1nn(-c2ccccc2)c(C)c1C(=O)OCC(=O)N1CCN(S(=O)(=O)c2ccccc2)CC1 | 33 | 0.8 | 17 | 0.7
CC(C)CC(=O)CN1C(=O)C2(OCCO2)c2ccccc21 | 22 | 1 | -3 | 0.8
Cc1cc(C)n(-c2nc3ccccc3nc2N2CCCC2)n1 | 40 | 0.8 | 18 | 0.6
CCC(c1nnc(SCC(=O)Nc2nnc(-c3ccccc3)o2)n1Cc1ccccc1)N(C)C (stereo unspecified) | -3 | 1.1 | -5 | 1
Cc1cccc(N=C2NC(=O)/C(=C3/C(=O)N(C)c4ccccc43)S2)c1C | 50* | 0.1 | 93* | 0.5
Cn1ncc(N=Cc2ccccc2)c1C(=O)Nc1cccc(Cl)c1 | -15 | 0.4 | 56* | 1.1
SMILES | CYP2C19 inh | CYP2C9 act | CYP2C9 inhib | CYP2C19 activ
CCCc1cc(N2CCN(C(=O)c3ccco3)CC2)n2c(nc3ccccc32)c1C#N | 18 | 0.2 | 76* | 0.8
COc1ccc(CCNC(=O)c2nnc(Cc3ccc(Cl)cc3)o2)cc1OC | 15 | 0.5 | 46 | 0.9
O=C1c2ccccc2NC(c2ccccc2)N1/N=C/c1ccccc1 (stereo unspecified) | 34 | 0.1 | 87* | 0.7
COc1cccc(-c2nc(CS(=O)(=O)CC(=O)N3CCc4ccccc43)c(C)o2)c1 | 21 | 1.2 | -18 | 0.8
CCc1ccc(/C=C/C(=O)C2C(=O)c3ccccc3C2=O)cc1 | 1 | 0.4 | 60* | 1
Cc1cc(O)c(/C=N/Nc2cccc(Cl)c2)c(=O)o1 | 58* | 0.3 | 71* | 0.4
CC(C)OCCCn1c(=NC(=O)c2ccncc2)c(C#N)cc2c(=O)n3ccccc3nc21 | 80* | 0.3 | 74* | 0.2
CCOC(=O)c1ccc(CSc2n[nH]c(C)n2)o1 | 65* | 0.8 | 20 | 0.3
CS(=O)(=O)Nc1ccc(C(=O)NCCSC2CCCCC2)cc1 | -4 | 0.9 | 7 | 1
Cc1nnc(SCCc2ccccc2)[nH]c1=O | 20 | 0.4 | 56* | 0.8
COc1ccc(C2CC(=O)c3cnc(NC(=O)c4ccccc4)nc3C2)cc1OC (stereo unspecified) | 10 | 0.3 | 70* | 0.9
CCCOc1ccccc1Nc1nnc(C)c(=O)[nH]1 | -6 | 1.1 | -9 | 1.1
O=S(=O)(NCCOc1ccccc1)c1ccc2ccccc2c1 | 2 | 2.1* | -105 | 1
COCCn1nnnc1C(c1cc2cc(C)cc(C)c2[nH]c1=O)N1CCN(c2ccccc2F)CC1 (stereo unspecified) | 35 | 0.2 | 78* | 0.7
O=C(N/N=C/c1ccc([N+](=O)[O-])o1)c1cc(-c2cccc(Br)c2)nc2ccccc12 | 9 | 0.4 | 56* | 0.9
COC(=O)CSc1nnc(-c2ccncc2)n1N | 25 | 0.9 | 7 | 0.7
CCCn1c(=O)n(C)c(=O)c2c(SCC(=O)NCc3ccco3)nc(C3CC3)nc21 | 12 | 0.4 | 59* | 0.9
Cc1cc(C)c(S(=O)(=O)N(CC(=O)N2CCCC2)C2CCCCC2)c(C)c1 | 28 | 0.4 | 58* | 0.7
O=C(CCC(=O)NNC(=S)Nc1ccccc1)NCc1ccccc1 | -11 | 1 | 0 | 1.1
CCOc1ccc(S(=O)(=O)Nc2cc(OC)c(OC)cc2C(=O)O)cc1 | 32 | 0.3 | 73* | 0.7
CNc1ccc(C(O)(C(F)(F)F)C(F)(F)F)cc1C(O)(C(F)(F)F)C(F)(F)F | 75* | 0.5 | 53* | 0.3
Cc1cc(NC(=O)CSc2nnc3c(C)cc4cc5c(cc4n23)OCO5)no1 | 2 | 0.9 | 13 | 1
O=C(/C=C/c1ccccc1)NC(NC(=S)Nc1cc(Cl)ccc1Cl)C(Cl)(Cl)Cl (stereo unspecified) | 28 | 0.1 | 87* | 0.7
COc1ccc(/C=N/NC(=O)c2ccccc2Cl)cc1CSc1nc2ccccc2s1 | 51* | 0.2 | 82* | 0.5
Cc1cc(=O)[nH]c(SCC(=O)Nc2ccc(Br)cc2)c1C#N | 95* | 0.1 | 93* | 0.1
SMILES | CYP2C19 inh | CYP2C9 act | CYP2C9 inhib | CYP2C19 activ
Cn1c(C(C#N)C(=O)c2ccco2)nc2ccccc21 (stereo unspecified) | 5 | 0.5 | 51* | 0.9
O=C(CCSCCc1ccccn1)Nc1ccc(Br)cn1 | 27 | 0.7 | 34 | 0.7
NS(=O)(=O)c1ccc(CCNC(=O)c2ccccc2F)cc1 | 17 | 1 | 4 | 0.8
CCOC(=O)CSC1=NC(=O)CS1 | 5 | 1 | 4 | 0.9
O=C(Nc1ccccc1C(F)(F)F)N1CCCC(O)C1 (stereo unspecified) | -13 | 0.9 | 15 | 1.1
O=[N+]([O-])c1cccc(/C=N/n2c(COc3ccccc3)n[nH]c2=S)c1 | 41 | 0.5 | 50 | 0.6
O=C(c1ccccc1)N(Cc1ccco1)C1CCS(=O)(=O)C1 (stereo unspecified) | 14 | 1.1 | -9 | 0.9
O=C(O)CNc1nc(Cl)ccc1[N+](=O)[O-] | 6 | 0.9 | 5 | 0.9

From PubChem BioAssay
